Shown is part of a subset that was picked to be rich in hits.
Pf Dd2 growth = qHTS Primary assay for Inhibitors of Plasmodium falciparum Dd2 growth in vitro. P. falciparum Dd2 growth, SYBR Green, 72 h. Potency, µM (titrated, usually from 28.9 µM), inactives show at the top dose activity, negative = inhibition, usual class: inhibitors. 4.3% of 120,000 active; active = well fitted inhibition curve with a large enough effect;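 note: plate controls were DMSO vehicle for no effect and reference drug for full effect; nearly all actives have a fitted effect of over 65% in size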
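Infected erythrocytes (Dd2, 0.3% parasitemia, 2.5% hematocrit final) are added to compound in RPMI-1640/Albumax II medium, grown 72 h at 37C in low oxygen, then lysed with saponin/Triton-X containing SYBR Green and read by fluorescence.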
* marks the source's active call; other numbers are inactive results; i = inactive; ! = repeats disagree; [ ] = another dose, or the depositor's remark. Potency is the fitted concentration of half-maximal effect.

SMILES | Pf Dd2 growth
Cc1cc(-c2cc3c(nc2-c2ccccc2)nc(C(=O)NCCN(C)C)n3C)ccn1 | -19.8%[44.1 µM]
CCC1CN(C(=O)N2CCC(C(=O)NCCc3ccc(C)cc3)CC2)c2ccccc2O1 (configuration not stated) | i
O=C(C[C@@H]1C[C@H]2O[C@H](CNC3CCC3)[C@@H](O)[C@H]2O1)N1CCOCC1 | 13.7%[44.1 µM]
Cc1ccc(CC(=O)N(Cc2nc(-c3ccc(C)cc3)no2)C(C)C)cc1 | -22.5%
Cc1ccc(C(C)C)c(OCC(=O)Nc2ccc(O)c(-c3nc4cc(Cl)ccc4o3)c2)c1 | 38.9%
CN(CC1CCOCC1)C(=O)Cc1ccccc1Cl | 22.3%
COc1cc(-c2noc(-c3ncn4c3COC(c3ccc(F)cc3)C4)n2)cc(OC)c1OC (configuration not stated) | 11.2µM*
COCc1cc(C[C@@H]2C[C@H](NC3CCOCC3)C2(C)C)no1 | -12.2%[44.1 µM]
O=C1NC2(CCCN(Cc3ccncc3)C2)COc2ccccc21 (configuration not stated) | -21.5%[44.1 µM]
O=C(C1Cc2ccccc2O1)N1CCc2onc(-c3ccc(F)c(F)c3)c2C1 (configuration not stated) | -7.8%
COc1ccc(NC(=O)c2nnn(CC(=O)Nc3cc(C)cc(C)c3)c2N)c(OC)c1 | -9.8%
COC(=O)c1ccc2nc(C[C@@H]3C[C@@H](C(C)C)[C@H](CNC(=O)CCC(=O)O)C=C3C)[nH]c2c1 | i
CN1CCCN(C(=O)C2(Oc3ccc4ncccc4c3)CCNCC2)CC1 | -11.8%
COc1ccc(-c2nc(CSCC(=O)N3CCN(c4cccc(C)c4C)CC3)c(C)o2)cc1OC | 10µM*
COc1cc(Cl)c(C)cc1NC(=O)c1cc2n(n1)CC(c1ccc(Cl)cc1)OC2 (configuration not stated) | i
O=C(NCc1ccccc1)[C@H]1CN2CCC1C[C@@H]2Cn1cc(CCO)nn1 (some centres not stated) | -6.1%[44.1 µM]
NCc1cccc(-c2cccc(C(F)(F)F)c2)c1 | 11.2µM*
CCC1=Nc2cc(C(=O)NCc3ccc(F)cc3)ccc2Sc2ccc(C)cc21 | 5.62µM*
COc1ccc(NC(=O)CC2C(=O)N(c3cccc(OC)c3)C(=O)N2CCC2=CCCCC2)cc1 (configuration not stated) | i
Cc1cnn(CCC(=O)N2CCC3(CC2)CN(Cc2ccccc2)CC3CO)c1 (configuration not stated) | i
CN(C(=O)c1ccc2c(c1)OCO2)C1CCc2nn(CC3CC3)c(=O)n2CC1 (configuration not stated) | 7.9%
CS(=O)(=O)N1CCC(OC2CCN(C(=O)Nc3ccccc3F)CC2)CC1 | i
CN(C)c1ccc(CN2CCC3(C2)NC(=O)c2ccccc2O3)cc1 (configuration not stated) | i
COc1cc(C(=O)Nc2cc(C)ccc2OCc2cc(=O)n3c(C)csc3n2)cc(OC)c1OC | 20.7%
Cc1cnc(CCNC(=O)C2CCCC2)n1Cc1ccc(F)cc1 | -7.6%
SMILES | Pf Dd2 growth
CC1CN(C(=O)N2CCC(C(=O)NCc3cccs3)CC2)c2cc(Cl)ccc2O1 (configuration not stated) | -18.4%
N#Cc1ccc(C(=O)N2CCCCCCNC(=O)[C@@H]3C[C@@H](c4nc(Cc5ccccc5)no4)C[C@@H]32)cc1 | 11.2µM*
CCOc1ccc(C2c3[nH]c4ccccc4c3CCN2C(=O)CSCc2ccc(F)cc2)cc1 (configuration not stated) | 11.2µM*
CC(=O)Nc1cccc(-c2cc(C3=CCOCC3)c3cncn3c2)c1 | i
O=C(NCCC1=CCCCC1)c1ccc2c(c1)N(Cc1ccccc1F)C(=O)c1ccccc1S2=O (configuration not stated) | 12.6µM*
O=C(O)C1=NOC2CN(Cc3c(F)cccc3Cl)CC12 (configuration not stated) | 20.7%
CC1=C[C@@H](CNC(=O)c2cnccn2)[C@H](C(C)C)C[C@H]1Cc1nc2ccccc2n1C | 8.91µM*
COCCN1CCC(N2CCN(S(=O)(=O)c3ccc(OC)c(Cl)c3)CC2)C1=O (configuration not stated) | -11.7%
CCOC(=O)c1cc(-c2ccccc2)n(CCCC(=O)Nc2cccc(C)c2)c1C | i
CCCNC(=O)N1CCC(c2noc(COc3ccc(C)cc3)n2)CC1 | 8.91µM*
COc1cccc(NC(=O)c2c(C)nn(-c3cccc(C)c3)c2-n2cccc2)c1 | -20.0%
CC(=O)N1CCCC2(Cc3ccccc3CN2C(=O)c2ccccc2)C1 (configuration not stated) | -16.2%
Cc1ccc(Cl)cc1N1CCN(C(=O)CCS(=O)(=O)c2cc(Br)cc3c2N(C(=O)C2CC2)CC3)CC1 | 10µM*
CC(C)c1noc(-c2cn(C3CCN(C(=O)Cc4ccc(Cl)cc4)C3)nn2)n1 (configuration not stated) | i
Cc1ccc(NC(=O)c2sc3nc(-c4cccs4)ccc3c2N)cc1F | -3.7%
Cc1ccc(Cl)cc1NC(=O)CN1C(=O)CSc2ccc(S(=O)(=O)N3CCCC3)cc21 | -16.1%
COc1ccccc1-c1nc(C(=O)N(C)C)n2ccncc12 | 3.3%
CCC1COCCN1Cc1cn(-c2ccccc2)nc1-c1ccc(OC)cc1F (configuration not stated) | 12.6µM*
O=C(c1ccc(OC2CCN(C(=O)c3cccc(Cl)c3)CC2)nc1)N1CCOCC1 | -8.2%
COC1C(=O)N(c2cccc(F)c2)C12CCN(Cc1ccc(F)cc1F)CC2 (configuration not stated) | 10µM*
Cc1ccc(Cn2ccn(Cc3cccc(C(F)(F)F)c3)c(=O)c2=O)cc1 | i
COCCNC(=O)c1ccc2c(c1)N(Cc1cc(C)ccc1C)C(=O)c1ccccc1S2(=O)=O | -24.7%
